# Assay outcomes deposited in PubChem by National Center for Advancing Translational Sciences (NCATS).
# ALDH1A1 inh = ALDH1A1 (human) enzyme inhibition | actives 7.3% (n = 220,000) | Potency, µM (doses to about 75.3 µM), for the others: at the top dose activity, negative = inhibition, usual class: inhibitors | P00352 | AID 1030 | Purified ALDH1A1, NADH fluorescence, propionaldehyde substrate;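 further: potency means the concentration at half of the fitted maximal effect; plate controls were no enzyme wells and a reference inhibitor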
# PNC inhibitor = inhibitors of perinucleolar compartment assembly. PC3M PTB-GFP, PNC prevalence imaging, 16 h; active compounds read low. activity change (PNC), negative = inhibition, % at 10 µM. actives 3.1% (n = 140,000). AID 2417;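 active means readout at or below -70, meaning at least 70% loss of cells showing the perinucleolar compartment, a nuclear body marking cancer cells; inconclusive means readout between -30 and a set limit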;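 further: plate controls were DMSO wells for no effect and camptothecin positive control wells for full effect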
#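 PC3M cells stably expressing PTB-GFP, 750–1000 cells/well, treated 16 h at 37 °C with compound (23 nl of library stock), in duplicate. After paraformaldehyde fixation and Hoechst stain, imaged at 20x; PNC prevalence scored by image analysis.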
# HPGD inh = inhibitors of human 15-hydroxyprostaglandin dehydrogenase (HPGD). P15428. purified HPGD, NADH fluorescence kinetic, PGE2 substrate. Potency, µM, inactives show at the top dose activity change, negative = inhibition, most hits filed as inhibitors. actives 4.3% (n = 150,000). AID 894; further: potency means the concentration at half of the fitted maximal effect
# Target sequence (P15428 whole entry, looked up): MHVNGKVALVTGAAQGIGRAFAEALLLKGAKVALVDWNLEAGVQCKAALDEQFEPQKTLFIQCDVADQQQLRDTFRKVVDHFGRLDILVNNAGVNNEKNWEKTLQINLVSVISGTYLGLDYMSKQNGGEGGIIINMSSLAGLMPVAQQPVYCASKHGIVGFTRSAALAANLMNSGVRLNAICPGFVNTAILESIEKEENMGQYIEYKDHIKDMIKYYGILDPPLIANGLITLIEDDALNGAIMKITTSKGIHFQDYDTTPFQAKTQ
#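 NADH formation kinetics: reaction with 30 uM PGE2 and 1 mM NAD+ (final), 20 nM enzyme, Tris-HCl pH 8 with Tween 20, after 15 min compound preincubation at room temperature. Fluorescence change, last versus first of five reads.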
# * hit, by the source's call; ? = inconclusive; nt = not tested or not shown; [ ] = another dose, or the depositor's remark. Hits are enriched below; roughly 11% of the tested compounds scored in any of these assays. Unless noted, the call rests on the fitted dose curve; in most records, active means well fitted inhibition curve with a large enough effect (not every such curve was filed as active); inconclusive means small, poorly fitted or top-dose-only effect, or another doubt; inactive means no such curve, though single readings can be large or run the other way. Unless noted, on the % scale 0 is the no-effect control and ±100 the full control effect.
SMILES,ALDH1A1 inh,PNC inhibitor,HPGD inh
Nc1nnc(SCC(=O)NN2C(=O)NC3(CCCCC3)C2=O)s1,5%,16,-3%
COC(=O)c1ccc(N(C(=O)CNC(=O)c2ccco2)C(C(=O)NC2CCCC2)c2ccco2)cc1 (centres undefined),1%,-14,-1%
Cc1c(Cl)cccc1NC(=O)C1NC(=O)CC1c1ccccc1 (centres undefined),5%,-7,-6%
CNC(=O)c1sc(-c2cccnc2)nc1C,5%,56,-12%
S=c1[nH]nc(C2CCCCC2)n1/N=C/c1ccccn1,3.5µM*,nt,nt
O=C(Nc1nonc1NC(=O)C1CCCCC1)C1CCCCC1,-2%,?,2%
CCC1=C2CC[C@H]3C(=O)N(C)C(=O)[C@H]3[C@H]2[C@@]2(Cc3ccccc3)C(=NCCc3c[nH]c4ccccc34)OC(=O)N2C1=O,-2%,nt,-3%
O=C1c2oc3ccccc3c(=O)c2C(c2cccc(O)c2)N1CCCN1CCOCC1 (centres undefined),?,-26,-6%
O=C(c1cccc(F)c1)N1CCCN(C(=O)c2cccc(F)c2)CC1,-7%,33,0%
CC(C)N(O)C(=O)NC(C)(C)C,-6%,20,-9%
CCOC(=O)c1c(-c2ccccc2)csc1NC(=O)COc1ccc2c(C)cc(=O)oc2c1,10%,16,-22%
CCc1ccccc1OCc1nnc(N)s1,-4%,?,-14%
CCOC(=O)c1ccc(S(=O)(=O)Nc2ccc3cn[nH]c3c2)cc1,1%,-27,-4%
O=C(C1=C[C@H](C2CC2)C[C@H](OCCCCO)O1)N1CCN(Cc2ccc3c(c2)OCO3)CC1,-4%,nt,nt
CCOC(=O)c1sc(=S)n(C)c1NC(=O)c1ccccc1C,10µM*,?,10µM*
Cn1c(N)c(C(=O)CCl)c(=O)n(C)c1=O,?,-4,-14%
COc1ccc(-c2noc(CN3CCOCC3)n2)cc1OC,22µM*,25,-2%
CCSc1nnc([C@H](Cc2ccccc2)NC(=O)OC(C)(C)C)o1,?,-11,-4%
CCOC(=O)CNC(c1ccccc1)c1cc(Br)ccc1NC(=O)CCN1CCOCC1 (centres undefined),?,-18,32µM*
COc1cccc(N2CCN(C(=S)NCc3ccco3)CC2)c1,-17%,-11,-1%
Clc1nssc1=Nc1ccc(Br)cc1,1.8µM*,nt,nt
O=C1CCCC2=C1C(c1ccccc1O)C1=C(CCCC1=O)O2,13%,?,-20%
O=c1cc(-c2ccc(Cl)c(Cl)c2)[nH][nH]1,12%,7,4%
O=C(NCCCn1ccnc1)c1cccc(S(=O)(=O)Nc2ccccc2F)c1,-5%,1,2%
CS(=O)(=O)NCCSc1nnnn1-c1ccccc1,-26%,0,0%
SMILES,ALDH1A1 inh,PNC inhibitor,HPGD inh
COc1ccc(Br)cc1C(=O)N/N=C/c1ccc2c(c1)n(C)c(=O)n2C,?,-82*,?
O=c1c2nnn(Cc3ccccc3)c2ncn1C/C=C/c1ccccc1,-5%,36,14µM*
CCOc1ccc(-n2nc3c(SCCN4CCCC4)nnc(C)c3c2C)cc1,0%,?,-9%
COc1cccc(/C=N/NC(=O)c2csc(-n3nc(C)cc3C(F)(F)F)n2)c1,4%,-90*,-28%
COc1ccccc1N1CCN(C(=O)CSc2nnc(NC(=O)C(C)C)s2)CC1,8.9µM*,nt,nt
O=C(NCCC1=CCCCC1)C1CCC(CNS(=O)(=O)c2ccccc2)CC1 (centres undefined),0.56µM*,-12,-13%
O=C(CCCc1cccs1)N1CCN(S(=O)(=O)c2ccccc2Br)CC1,-11%,15,0%
Cn1c(SCC(=O)c2cc(Cl)c(Cl)s2)nnc1-c1ccco1,28µM*,nt,nt
Cc1ccc(-c2csc3ncnc(Oc4ccc5c(C)cc(=O)oc5c4)c23)cc1,-1%,?,?
CCOc1nnnc2c1sc1nc(N3CCOCC3)c3c(c12)CCCC3,9%,32,-5%
CCNC(=S)Nc1ccc(N(c2ccccc2)C(C)C)cc1,?,?,-29%
COc1ccc(C=O)cc1Cn1ccnc1C,-7%,nt,nt
O=C(Nc1cc(C(F)(F)F)ccc1N1CCCC1)c1cccnc1,-3%,-89*,-8%
Cc1ccccc1OCCC(=O)Nc1cccc(S(=O)(=O)Nc2ccccc2Cl)c1,3%,29,-4%
O=C(Cc1ccccc1)N/N=C/c1cc(Br)cc(Cl)c1O,7%,nt,nt
O=C(CN1C(=O)CSc2ccccc21)Nc1ccccc1C(=O)N1CCOCC1,4%,23,-9%
COc1ccc(N2C(=O)C3CCCN3C2c2ccc(C)cc2)cc1 (centres undefined),20µM*,32,0%
CC(C)COP(=O)(c1ccc(N(C)C)cc1)C(O)c1ccncc1 (centres undefined),13µM*,38,28µM*
O=C(OCc1nnc(-c2ccccc2)o1)c1ccc(Cl)cc1,-2%,nt,nt
CCSc1ccccc1C(=O)N1CCN(Cc2ccc3c(c2)OCO3)CC1,-8%,43,-13%
